About 83,000 compounds went through this panel and 20% of them were active in at least one assay; those are over-represented in the sample as a whole.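 Activity criterion: percent growth below 10, measured after cells in 96-well plates were exposed to a single compound concentration for 48 hours.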 Unmarked numbers belong to inactive results. The source made the active and inactive calls.
Assays:
Experiment in all cases: NCI-60 one-dose screen, 48 h (100 = growth as untreated, 0 = no growth, -100 = all killed)
Conditions in all cases: 10 µM unless noted
DU-145 prostate = test system: DU-145 prostate
K-562 leukemia = test system: K-562 leukemia
MALME-3M melanoma = test system: MALME-3M melanoma
MDA-MB-231 breast = test system: MDA-MB-231 breast
RXF 393 renal = test system: RXF 393 renal
SF-268 CNS = test system: SF-268 CNS
SF-295 CNS = test system: SF-295 CNS
SF-539 CNS = test system: SF-539 CNS
UACC-257 melanoma = test system: UACC-257 melanoma
M14 melanoma = test system: M14 melanoma

| Structure (SMILES) | growth (DU-145 prostate) | growth (K-562 leukemia) | growth (MALME-3M melanoma) | growth (MDA-MB-231 breast) | growth (RXF 393 renal) | growth (SF-268 CNS) | growth (SF-295 CNS) | growth (SF-539 CNS) | growth (UACC-257 melanoma) | growth (M14 melanoma) |
| --- | --- | --- | --- | --- | --- | --- | --- | --- | --- | --- |
| CCn1c2ccccc2c2cc(C(=O)c3ccc(C)c4ccccc34)ccc21 | 17.9% | 4.51% (active) | 74.4% | 26.4% | 15% | 19.8% | 11.6% | -5.79% (active) | 36.9% | 2.37% (active) |
| CCOC(=O)CCN(C)C1=Nc2ccc(Cl)cc2C(c2ccccc2)=[N+]([O-])C1 | 106% | 96.8% | 101% | 97.9% | 105% | 99.6% | 102% | 107% | 105% | 113% |
| CNC12C3C4C1C1C2C3C41C(=O)N[C@H](C(=O)N(C)[C@H](C[C@@H](OC(C)=O)c1nc(C(=O)N[C@@H](Cc2ccccc2)C[C@H](C)C(=O)OC)cs1)C(C)C)C1CC1 (stereo not given in full) | -1.19% (active) | 0.86% (active) | 34% | 0.928% (active) | 25.5% | 14.4% | 7.26% (active) | -1.2% (active) | 41.1% | 4.03% (active) |
| CCOC(=O)[C@@H](C)C[C@H](Cc1ccccc1)NC(=O)c1csc([C@@H](C[C@H](C(C)C)N(C)C(=O)[C@H](CCC(C)C)NC(=O)[C@H]2CCCCN2C)OC(C)=O)n1 | 15.7% | 7.91% (active) | 33.1% | 1.66% (active) | 12.6% | 22.1% | 12.2% | -10.2% (active) | 46.9% | -7.2% (active) |
| CC12CCC=CC1CCC1C2CCC2(C)C(c3ccc(=O)oc3)CCC12O (stereo not given) | -97.4% (active) | 0.925% (active) | -48.4% (active) | -5.15% (active) | -47.2% (active) | -62.8% (active) | -60% (active) | -90.3% (active) | -70.3% (active) | -30.3% (active) |
| O=C(CC1(O)C(=O)Nc2ccc(Cl)cc21)c1ccc(C(=O)NCC2CCC3(CC2)OOC2(CCCCC2)OO3)cc1 (stereo not given) | -60.1% (active) | -56.9% (active) | -51.5% (active) | 16.8% | 18.5% | 32.9% | 37.6% | -52.5% (active) | 37.8% | 52% |
| COc1ccc2c(c1)c(-c1nc(-c3cn(C)c4ncccc34)cs1)cn2CCN1CCOCC1 | 36.3% | 9.83% (active) | 71.5% | 56.8% | 56.7% | 48.4% | 49.3% | 48% | 93.2% | 31.9% |
| COc1cc([C@@H]2c3cc4c(cc3[C@H](OC(C)=O)[C@H]3COC(=O)[C@@H]23)OCO4)cc(OC)c1OC | 3.27% (active) | 11.2% | 57.1% | 8.36% (active) | 52% | 33% | -15.7% (active) | -33.4% (active) | 49.2% | -15.2% (active) |
| CC[C@H](C)[C@H](NC(=O)C12C3C4C1C1C2C3C41NC)C(=O)N(C)[C@H](C[C@@H](OC(C)=O)c1nc(C(=O)N[C@@H](Cc2ccccc2)C[C@H](C)C(=O)OC)cs1)C(C)C (stereo not given in full) | 7.38% (active) | 9.19% (active) | 50.1% | 29.1% | 39.4% | 30% | 19.4% | -5.82% (active) | 42.1% | -14.4% (active) |
| CCn1c2ccccc2c2cc(C(=O)c3cccc4c3CCCN4)ccc21 | 102% | 101% | 107% | 98.1% | 104% | 102% | 103% | 111% | 113% | 96.9% |
| CC[CH2][Sn]([Cl])([Cl])[CH2]CC | 106% | 30.6% | 21% | 81.6% | 51.1% | 83.2% | 96.1% | 80.4% | 67% | 83.4% |
| COC(=O)[C@@H](C)C[C@H](Cc1ccccc1)NC(=O)c1csc([C@@H](C[C@H](C(C)C)N(C)C(=O)C2(NC(=O)[C@H]3CCCCN3C)CC2)OC(C)=O)n1 | 7.25% (active) | 3.8% (active) | 73.3% | 13.4% | 77.5% | 17.5% | 4.29% (active) | -10.4% (active) | 56% | 0.0884% (active) |
| COc1cccc2c1c(C(=O)c1ccco1)cn2Cc1ccc(F)cc1 | 100% | 253% | 131% | 89.9% | 131% | 114% | 122% | 113% | 104% | 131% |
| COc1cccc2c1c(C(=O)C(=O)Nc1cc(C)no1)cn2Cc1ccc(F)cc1 | 74.2% | 13.4% | 69.3% | 77.5% | 77.4% | 64.3% | 73.6% | 67.2% | 81.4% | 45.7% |
| C1CCC([PH+](C2CCCCC2)C2CCCCC2[PH+](C2CCCCC2)C2CCCCC2)CC1.[Au].[CH-]1CCCCC1CC1CCCC[N-]1 (stereo not given) | -51.1% (active) | 3.54% (active) | -43.5% (active) | -44.6% (active) | -92.7% (active) | -33.6% (active) | -38.8% (active) | -75.1% (active) | -37.3% (active) | -54.6% (active) |
| O=C(c1ccccc1O)c1[nH]c(Cl)c(Cl)c1-n1c(C(=O)c2ccccc2O)cc(Cl)c1Cl | 19.2% | 6.74% (active) | -25.5% (active) | -31.7% (active) | -19.4% (active) | 4.86% (active) | -25.5% (active) | 7.94% (active) | -24.9% (active) | -0.41% (active) |
| CC(=O)O[C@H]1C(=O)[C@@]2(C)[C@H]([C@H](OC(=O)c3ccccc3)[C@]3(O)C[C@H](OC(=O)[C@H](OC(=O)OCC4COC(C)(C)O4)[C@@H](NC(=O)c4ccccc4)c4ccccc4)C(C)=C1C3(C)C)[C@]1(OC(C)=O)CO[C@@H]1C[C@@H]2O (stereo not given in full) | 22.9% | 19.8% | 45% | 39.9% | 32.9% | 61.1% | 17.5% | 24.9% | 59.4% | -14.7% (active) |
| Cn1cc(-c2csc(-c3cn(CCN4CCOCC4)c4ccccc34)n2)c2cccnc21 | 89.1% | 44.8% | 81.4% | 69.8% | 93.7% | 79.8% | 72.2% | 73.2% | 90.7% | 39% |
| COc1cc(C=Nc2cccc(C(=O)O)c2)ccc1N(CCCl)CCCl | 111% | 101% | 84.4% | 106% | 99.4% | 113% | 98.3% | 102% | 85.1% | 104% |
| CCOc1ccccc1C(=O)OCC(Cl)(Cl)Cl | 99.8% | 98.8% | 109% | 114% | 109% | 101% | 105% | 101% | 112% | 103% |
| O=C(CC1(O)C(=O)Nc2ccc(Br)cc21)c1ccc(C(=O)NCC2CCC3(CC2)OOC2(CCCCC2)OO3)cc1 (stereo not given) | 59.1% | -61% (active) | -7.48% (active) | 56.8% | 69.5% | 47.8% | 69.1% | 55% | 49.4% | 61.6% |
| CCN(CC)c1ccc2c(c1)OC(N)=C(C#N)C2c1cc(OC)c2c(c1)OCO2 (stereo not given) | -3.69% (active) | 17.5% | 61.1% | 4.28% (active) | 30.9% | 21.3% | 17% | 3.37% (active) | 77.7% | 7.87% (active) |
